High-throughput results (PubChem)
CYP2C9 inh: blockers of cytochrome P450 2C9 activity – biochemical, luminescence, ADME assay, primary screen | CYP2C9 Supersomes, luciferin-H conversion | inhibition, % at 5 µM | AID 777, 2007 | P11712 | 96,000 tested, 20% active;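 active = blocking of liver enzyme CYP2C9 beyond about 50% at 5 µM, limit read from the data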
CYP2C9 act: human CYP2C9 activators, primary screen, biochemical, luminescence | recombinant CYP2C9, luciferin-H conversion; stronger effect = higher value; factor 1 = untreated enzyme, 0 = blocked | activation factor at 5 µM | 96,000 tested, 1.4% active | AID 1024, 2008;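 active = activation factor of 2 or more for CYP2C9 at a 5 µM dose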;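 also: 0 = sulfaphenazole-blocked wells and 1 = vehicle-only wells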
EphB4 antag: EphB4-ephrin-B2 interaction antagonists, primary screen, biochemical, TNYL-RAW peptide probe, fluorescence polarization | Ephrin type-B receptor 4 (Homo sapiens), P54760 | EphB4 LBD / TNYL-RAW-Alexa532 peptide | inhibition, % at 7 µM | 97,000 tested, 0.15% active | AID 720, 2007;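 active = inhibition above the screen-wide mean inhibition plus 3 SD, cut at about 15% in these data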;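 also: 0% = DMSO wells and 100% = excess unlabeled TNYL-RAW peptide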
Target sequence (P54760 whole entry, looked up, the tested form may be a part): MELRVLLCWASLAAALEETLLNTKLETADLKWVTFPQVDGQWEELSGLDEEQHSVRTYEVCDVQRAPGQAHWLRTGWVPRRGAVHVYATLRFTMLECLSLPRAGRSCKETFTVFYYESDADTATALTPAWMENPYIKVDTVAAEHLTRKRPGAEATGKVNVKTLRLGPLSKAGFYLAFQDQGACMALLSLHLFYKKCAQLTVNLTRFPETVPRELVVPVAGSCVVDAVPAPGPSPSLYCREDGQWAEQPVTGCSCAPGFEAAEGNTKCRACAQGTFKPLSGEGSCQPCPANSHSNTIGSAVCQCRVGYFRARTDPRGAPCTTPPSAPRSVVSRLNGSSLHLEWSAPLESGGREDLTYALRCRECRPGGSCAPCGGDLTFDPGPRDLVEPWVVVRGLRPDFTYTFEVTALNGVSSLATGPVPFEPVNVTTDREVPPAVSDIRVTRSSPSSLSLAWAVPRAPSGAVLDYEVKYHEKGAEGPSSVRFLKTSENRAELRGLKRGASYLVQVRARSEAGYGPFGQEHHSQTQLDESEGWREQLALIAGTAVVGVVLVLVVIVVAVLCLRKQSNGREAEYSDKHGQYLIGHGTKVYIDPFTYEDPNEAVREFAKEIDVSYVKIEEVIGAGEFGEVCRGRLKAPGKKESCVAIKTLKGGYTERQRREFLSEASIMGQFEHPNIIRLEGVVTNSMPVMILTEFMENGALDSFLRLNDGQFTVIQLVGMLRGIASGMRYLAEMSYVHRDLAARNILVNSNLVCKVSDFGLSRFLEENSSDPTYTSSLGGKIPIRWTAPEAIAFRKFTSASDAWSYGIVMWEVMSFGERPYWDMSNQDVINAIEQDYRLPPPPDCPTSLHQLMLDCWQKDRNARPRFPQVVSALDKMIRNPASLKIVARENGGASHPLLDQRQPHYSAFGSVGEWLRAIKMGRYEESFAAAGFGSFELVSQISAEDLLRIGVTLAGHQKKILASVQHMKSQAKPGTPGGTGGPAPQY
CYP2C19 inh: blockers of cytochrome P450 2C19 activity – biochemical, luminescence, ADME assay, primary screen; P33261; CYP2C19 Supersomes, luciferin-H EGE luminescence, 30 min; inhibition, % at 5 µM; 96,000 tested, 21% active;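 active = CYP2C19 inhibition above a set limit at 5 µM in the primary screen, cut at about 50% in these data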;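 also: plate controls were negative control wells for no effect and 2.5 mM tranylcypromine positive control for full effect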
CYP2C19 act: human CYP2C19 activators, primary screen, biochemical, luminescence; Cytochrome P450 2C19 (Homo sapiens), P33261; recombinant CYP2C19, luciferin-H EGE luminescence; stronger effect = higher value; 0 = fully inhibited enzyme, 1 = untreated enzyme; activation factor at 5 µM; 96,000 tested, under 10 active; AID 1025, 2008;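 active = activation factor of at least 2 at 5 µM in the primary screen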;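 also: 0 = wells with 2.5 mM tranylcypromine and 1 = vehicle-only wells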
* hit, by the source's call; nt = not tested or not shown. Only some compounds are listed: those with a hit (about 27% of all), similar ones and a draw of the others.

SMILES	CYP2C9 inh	CYP2C9 act	EphB4 antag	CYP2C19 inh	CYP2C19 act
COc1ccc(OC)c(C2CC(=O)c3c([nH]c(C(=O)OCC4CCCO4)c3C)C2)c1 (stereo not given)	66*	0.3	-2	36	0.6
COc1cccc(-n2cnc3scc(-c4cccs4)c3c2=O)c1	79*	0.2	3	49	0.5
OC(COc1c(Br)cc(Br)cc1Br)CN1CCOCC1 (stereo not given)	-4	1	-2	92*	0.1
COc1ccc(N2Cc3cccc(C(=O)NC(C)CCc4ccco4)c3C2=O)cc1 (stereo not given)	92*	0.1	-4	85*	0.2
COCCNC(=O)C(c1ccccc1)N(C(=O)Cn1nnc2ccccc21)c1cccnc1 (stereo not given)	-22	1.2	-6	-11	1.1
Cc1ccc(C(C#N)c2ccc3c(C(F)(F)F)cc(C(F)(F)F)nc3n2)cc1 (stereo not given)	84*	0.2	5	24	0.8
COc1cccc(CNCCN2CCOCC2)c1OC	1	1	-1	2	1
COC(=O)c1ccccc1NC(=O)Cn1cc(Br)cn1	0	1	-3	60*	0.4
O=C1NC(c2ccccc2)=C(c2nc3ccccc3s2)C(c2ccc(O)cc2)N1 (stereo not given)	39	0.6	5	1	1
COc1ccc(-c2nc3cc(NC(=O)c4ccc5c(c4)OCO5)ccc3o2)cc1	5	0.9	-8	10	0.9
CCc1nc(N)c(C#N)c(-c2ccc(OC)c(OC)c2)c1C	-11	1.1	-4	-5	1.1
COc1ccc2c(CC(=O)N3CCc4ccccc43)coc2c1	14	0.9	5	64*	0.4
CCn1nnnc1SCC(=O)Nc1sc(C)c(C)c1C#N	79*	0.2	3	19	0.8
O=S(=O)(Nc1cccnc1)c1ccc(Cl)cc1	85*	0.2	3	85*	0.2
CCCCn1c(SCC(=O)NCc2ccco2)nc2cc(S(N)(=O)=O)ccc21	68*	0.3	-6	56*	0.4
COCCn1c(SCC#N)nnc1-c1ccccc1O	-22	1.2	nt	39	0.6
COc1ccc(OC)c(NC(=O)Cn2cc(C#N)c3ccccc32)c1	80*	0.2	-1	85*	0.2
COC(=O)c1ccccc1NC(=O)CSc1n[nH]c(CC(C)C)n1	-50	1.5	1	86*	0.1
Cc1ccc(S(=O)(=O)N2C(=O)CCC2C(=O)Nc2ccc3c(c2)OCCO3)cc1 (stereo not given)	-4	1	-1	-2	1
CCOC(=O)c1sc(NC(=O)CCN2C(=O)c3cccc([N+](=O)[O-])c3C2=O)c(C(=O)OCC)c1C	57*	0.4	-7	49	0.5
CCOC(=O)/C(=C\Nc1ccccc1C(F)(F)F)Sc1ncc(C(F)(F)F)cc1Cl	82*	0.2	10	59*	0.4
CCOC(=O)c1cnn(-c2cc(C)nc3c(-c4ccc(Cl)cc4)c(C)nn23)c1N	7	0.9	8	20	0.8
O=C(CN1CCN(c2ccccn2)CC1)N(c1ccccc1)c1ccc2ccccc2c1	51*	0.5	nt	56*	0.4
CCc1ccc(-c2nc(-c3ccncc3)no2)cc1	84*	0.2	-4	99*	0
COc1cccc(C(=O)Nc2cccc(-c3nnc(-c4ccco4)o3)c2)c1	70*	0.3	1	77*	0.2
SMILES	CYP2C9 inh	CYP2C9 act	EphB4 antag	CYP2C19 inh	CYP2C19 act
CN(C)C(=O)N1CCC(C(=O)NCC2CCCO2)CC1 (stereo not given)	-6	1.1	-4	-9	1.1
Cc1ccccc1C(=O)N(C)Cc1ccccc1	1	1	4	45	0.5
CC(=O)N1CCC(C(=O)Nc2ccccc2)(N(Cc2ccccc2)C(=O)c2cccnc2)CC1	-3	1	nt	1	1
CCCCN1C(=O)c2ccc(C(=O)Nc3cccc(C)c3C)cc2C1=O	-16	1.2	-2	-5	1
CCN1C(=O)/C(=C/N(C)c2ccccc2)OC1=S	53*	0.5	2	79*	0.2
CC(=O)N1CCN(c2ccccc2NC(=O)COc2ccc(Br)cc2)CC1	38	0.6	2	30	0.7
COc1ccc(C(=O)N2CCN(S(=O)(=O)c3ccccc3)CC2)c(OC)c1	32	0.7	7	39	0.6
C=CCN1C(=O)/C(=C2/Sc3ccccc3N2C)SC1=Nc1c(C)n[nH]c1C	25	0.8	3	12	0.9
COc1ccc(/C=N/NC2=NCCCCC2)cc1	11	0.9	-2	8	0.9
